High-throughput results (PubChem BioAssay)
A selection: hits, their analogues and other compounds. The true share with any hit is near 3%.
SNCA expr inh: Primary qHTS assay for inhibitors of alpha-synuclein gene (SNCA) expression; HEK-293 SNCA-luciferase knock-in, luminescence, 24 h; actives 0.17% (n = 140,000); Potency, µM (highest dose often 57.2 µM), for the others: top-dose activity change, negative = inhibition, usual class: inhibitors; AID 1671194, 2021;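 note: potency is the fitted concentration of half-maximal effect; plate controls were DMSO cells for no effect and cell-free wells for full effect; nearly all actives have a fitted effect of over 45% in size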
IP6K1 inh: Primary qHTS assay for small molecule inhibitors of Inositol hexaphosphate kinase 1 (IP6K1); Inositol hexakisphosphate kinase 1 (Homo sapiens), Q92551; IP6K1 kinase, ADP-Glo luminescence, 2 h; hits give low values; activity change, % (series mostly up to about 58 µM); actives 0.81% (n = 140,000); AID 1645851, 2021; in the data active = activity change below about -25%; note: % is set by controls: 0 for no effect and ±100 for the full control effect
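ADP-Glo luminescence measures ADP made by human IP6K1 during a 2 h RT reaction with ATP/IP6 (mix at 1.3 mM/130 uM); top library doses 57.5 and 19.1 uM final.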
KDM5B inhibitor: Primary screen for KDM5B Histone Demethylases FDH-coupled qHTS; Lysine-specific demethylase 5B (Homo sapiens), Q9UGL1; KDM5B demethylase, FDH-coupled NADH fluorescence (FDH is formaldehyde dehydrogenase); Potency, µM (doses to about 57.7 µM), most hits filed as inhibitors; actives 2.6% (n = 220,000); note: potency is the fitted concentration of half-maximal effect; 0% is about no effect; nearly all actives have a fitted effect of over 70% in size
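Measured: NADH fluorescence change, 30 min, RT. System: KDM5BΔAP 200 nM final, H3K4me3 peptide, α-KG, Fe(II), ascorbate, NAD⁺ plus FDH, pH 7.5 HEPES. Compounds: titrated, 10 min pre-incubation with enzyme.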
HEK293 viab: GF-AFC viability counterscreen for inhibitors of alpha-synuclein gene (SNCA) expression | HEK-293-SNCA-luc viability, GF-AFC fluorescence, 24 h | AID 1671193, 2021 | Potency, µM (top dose mostly 57.1 µM), without a hit: at the top dose activity change, negative = cytotoxicity, actives largely listed as cytotoxic | actives 0.12% (n = 150,000);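 note: potency is the fitted concentration of half-maximal effect; 0% = DMSO-treated cells and -100% = medium-only wells without cells; nearly all actives have a fitted effect of over 30% in size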
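Cytotoxicity counterscreen: after 24 h compound treatment of genome-edited SNCA-luciferase HEK-293 cells, live-cell protease substrate GF-AFC read by fluorescence after 30 min; activity scaled between DMSO (0%) and medium-only (-100%), curves Hill-fitted.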
Active calls of the source: *; [ ] = another dose, or the depositor's remark. Unless noted, calls come from the whole dose curve; as a rule, active = well fitted curve in the direction sought with a large enough effect; inconclusive = small, poorly fitted or top-dose-only effect, or another doubt; inactive = no such curve, though single readings can be large; an effect the other way counts as inactive or inconclusive.

For COc1cccc(-c2cnc3[nH]cc(CC(=O)N4CCN(C)CC4)c3c2)c1 the results were SNCA expr inh -2.8%[87.6 µM], IP6K1 inh -22.0, KDM5B inhibitor 35.5µM* and HEK293 viab 1.4%[87.6 µM].
For COc1cc2c(cc1OC1CCCC1)NC(=O)C21CCN(C(=O)c2cccc(C#N)c2)CC1 the results were SNCA expr inh -21.4%, IP6K1 inh -3.9, KDM5B inhibitor inactive and HEK293 viab -3.7%.
For Cc1nc(-c2ccco2)cc([C@H]2CN3CC[C@H]2C[C@@H]3CNC(=O)C2CC2)n1 the results were SNCA expr inh 45.3%[87.6 µM], IP6K1 inh -6.1, KDM5B inhibitor 35.5µM* and HEK293 viab -5.9%[87.6 µM].
For CCOC(=O)[C@H]1CN(C(=O)c2ccc(OC)c(OC)c2)[C@]2(C)C(=O)N(CC3CC3)c3ccccc3[C@H]12 the results were IP6K1 inh -0.8.
For O=C1CO[C@H]2CN(Cc3ncc[nH]3)C[C@H]2N1Cc1ccccn1 the results were SNCA expr inh 25.8%[87.6 µM], IP6K1 inh 1.6, KDM5B inhibitor 35.5µM* and HEK293 viab 13.3%[87.6 µM].
Screening COc1ccc(-c2cnc3[nH]cc(CC(=O)N4CCN(C)CC4)c3c2)cc1OC returned SNCA expr inh 7.3%[87.6 µM], IP6K1 inh -10.1, KDM5B inhibitor inconclusive and HEK293 viab 6.2%[87.6 µM].
For CNc1ccc(OC2CCNCC2)nc1 the results were SNCA expr inh 0.2%, IP6K1 inh 18.2, KDM5B inhibitor 28.2µM* and HEK293 viab 13.7%.
`CNc1ccc2oc(C[C@H]3O[C@@]4(CC[C@H]3C)O[C@H]([C@H](C)C(=O)c3ccc[nH]3)[C@H](C)C[C@H]4C)nc2c1C(=O)O` gave SNCA expr inh 28.2µM* and HEK293 viab inconclusive.
For CNC(=O)c1cc(C#N)cc(C)c1NC(=O)c1cc(Br)nn1-c1ncccc1Cl the results were IP6K1 inh -3.3 and HEK293 viab 4.2%.
For COc1cc2c(cc1OCc1ccncc1)NC(=O)C21CCN(c2ccccn2)CC1 the results were SNCA expr inh 0.7%[87.6 µM], IP6K1 inh -10.8, KDM5B inhibitor 28.2µM* and HEK293 viab -16.0%[87.6 µM].
CC[C@H]1CN2CC[C@H]1C[C@@H]2CNC(=O)Nc1ccc(Oc2ccccc2)cc1 was read as SNCA expr inh inconclusive, IP6K1 inh -2.8, KDM5B inhibitor inconclusive and HEK293 viab -26.2%[87.6 µM].
COCC1CN(C2CCC2)CC12CCN(Cc1cccnc1)CC2 (centres undefined) was read as SNCA expr inh -12.8%, IP6K1 inh 6.7, KDM5B inhibitor 28.2µM* and HEK293 viab -1.7%.
Screening COc1ccc2c(C)c(C(=O)N3CCC(C#N)(c4ccccc4)CC3)oc2c1 returned SNCA expr inh 0.2%, IP6K1 inh -0.5, KDM5B inhibitor 20µM* and HEK293 viab 0.5%.
C=C1[C@@H](C)[C@H]2[C@H](Cc3ccccc3)NC(=O)[C@]23OC(=O)/C=C/C(=O)CCC[C@@H](C)C/C=C/[C@H]3[C@@H]1O was read as IP6K1 inh -10.6 and HEK293 viab 11.9µM*.
For COCC(C(=O)OC1CC2CCC(C1)N2C)c1ccccc1 (centres undefined) the results were IP6K1 inh 21.2 and HEK293 viab 0.1%.
`C=C(C)C(=O)O[C@H]1[C@@H]2[C@H](C)C(=O)O[C@@H]2C[C@@H](C)[C@@H]2C=CC(=O)[C@]21C` gave IP6K1 inh -4.8 and HEK293 viab 4.65µM*.
`C[C@@]12OC(=O)[C@]1([C@@H](O)[C@@H]1C=CCCC1)NC(=O)[C@H]2CCCl` gave SNCA expr inh 0.136µM* and HEK293 viab inconclusive.
`COCC(=O)NC[C@H]1C[C@@H]2CCN1C[C@@H]2c1cc(-c2ccccc2OC)nc(C)n1` gave SNCA expr inh 16.4%[87.6 µM], IP6K1 inh 4.3, KDM5B inhibitor 35.5µM* and HEK293 viab -3.5%[87.6 µM].
c1cnc(N2CC[C@@]3(CCCNC3)C2)nc1 was read as SNCA expr inh -13.6% and HEK293 viab -3.3%.
`O=C1CO[C@H]2CN(Cc3ccccn3)C[C@H]2N1Cc1ccccn1` gave SNCA expr inh 12.5%[87.6 µM], IP6K1 inh 4.4, KDM5B inhibitor inconclusive and HEK293 viab -17.4%[87.6 µM].
For COc1cc2c(cc1OCc1ccccc1)NC(=O)C21CCN(c2nc(C)cnc2C)CC1 the results were SNCA expr inh -26.9%, IP6K1 inh -20.7, KDM5B inhibitor 28.2µM* and HEK293 viab -28.0%.
C[C@H]1CCC[C@H](O)CCC/C=C/c2cc(O)cc(O)c2C(=O)O1 was read as IP6K1 inh -15.9 and HEK293 viab -17.1%.
C1=C2CCCN[C@H]2[C@@H]2C[C@H]1[C@H]1CCCCN1C2 was read as IP6K1 inh 35.1 and HEK293 viab -16.5%.
CCOC(=O)[C@H]1CN(C(=O)OCc2ccccc2)[C@]2(C)C(=O)N(CC3CC3)c3ccccc3[C@H]12 was read as SNCA expr inh -26.1%[25.6 µM], IP6K1 inh -1.4 and HEK293 viab 0.2%[23.9 µM].
O=C1NCCCCCCN[C@H]2CCCC[C@@H]12 was read as SNCA expr inh -9.7%, IP6K1 inh -12.3, KDM5B inhibitor inactive and HEK293 viab -2.3%.
Screening CC(=O)Nc1ccc(S(=O)(=O)N2C[C@@H]3C[C@H](C2)c2c(-c4cccs4)ccc(=O)n2C3)cc1 returned SNCA expr inh -3.4%, IP6K1 inh 10.0, KDM5B inhibitor inconclusive and HEK293 viab 1.5%.
Cc1nc(-c2ccc(N(C)C)cc2)cc([C@H]2CN3CC[C@H]2C[C@@H]3CNC(=O)NC(C)C)n1 was read as SNCA expr inh 0.7%[87.6 µM], IP6K1 inh -11.6, KDM5B inhibitor 11.2µM* and HEK293 viab -21.0%[87.6 µM].
C#C[C@H]1CN2CC[C@H]1C[C@@H]2CNCc1cccc(Cl)c1 was read as SNCA expr inh -26.6%[87.6 µM], IP6K1 inh 9.2, KDM5B inhibitor inactive and HEK293 viab -10.5%[87.6 µM].
Screening COc1cc2c(cc1Oc1ccccc1)NC(=O)C21CCN(c2ncc(C(C)C)cn2)CC1 returned SNCA expr inh -15.7%, IP6K1 inh -10.7, KDM5B inhibitor 28.2µM* and HEK293 viab 2.5%.
